# Shown are actives, neighbours in structure and some others; about 4.7% of the full set was active somewhere.
# TIM10 inh: growth inhibitors of isogenic TIM10 control yeast, primary screen, counter-screen for tim10-1 yeast inhibitor project, luminescence, uHTS; AID 463195, 2010; actives 1.4% (n = 330,000); S. cerevisiae TIM10 strain growth, BacTiter-Glo luminescence, 24 h; inhibition, % at 10 µM;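 active means inhibition of 40% or more at the single tested concentration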;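 further: wild-type TIM10 isogenic control strain grown at permissive 25 °C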
# ATG4B inhibitor: ATG4B protease inhibitors, primary screen, biochemical, fluorescence, uHTS | AID 504462, 2011 | ATG4B cleavage of LC3-PLA2, NBD-HPC fluorescence, 1 h | actives 0.51% (n = 340,000) | inhibition, % at 8.33 µM | Cysteine protease ATG4B (Homo sapiens), Q9Y4P1; in the data active means inhibition above about 40%
# Target sequence (Q9Y4P1 whole entry, looked up): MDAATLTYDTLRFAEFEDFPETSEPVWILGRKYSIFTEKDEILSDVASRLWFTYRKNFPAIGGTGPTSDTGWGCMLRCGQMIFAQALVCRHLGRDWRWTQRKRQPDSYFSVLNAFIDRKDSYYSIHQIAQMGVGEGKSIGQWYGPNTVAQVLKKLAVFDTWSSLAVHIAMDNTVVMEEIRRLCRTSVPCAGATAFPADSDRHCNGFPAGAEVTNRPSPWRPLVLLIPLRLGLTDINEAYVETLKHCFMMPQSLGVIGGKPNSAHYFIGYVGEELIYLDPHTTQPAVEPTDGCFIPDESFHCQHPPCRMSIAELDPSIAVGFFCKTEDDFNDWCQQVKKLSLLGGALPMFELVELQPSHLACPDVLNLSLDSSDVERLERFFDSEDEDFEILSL
# SKKanGAS inh: S. pyogenes SKKanGAS growth inhibitors in kanamycin, primary screen, streptokinase expression inhibitor project, SKKanGAS strain, BacTiter-Glo luminescence; 6 h; AID 1662, 2009; actives 1.3% (n = 300,000); inhibition, % at 7.5 µM;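 active means mean replicate score, as percent of positive control median, at least 50; inconclusive means mean below 50 but one replicate at or above 50; inactive means mean and every replicate below 50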;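 further: strain carries kanamycin resistance gene driven by streptokinase promoter and grows in 40 µg/ml kanamycin; loss of luminescence reflects streptokinase promoter inhibition or plain growth inhibition; 0% = median of DMSO wells and 100% = positive control at its reference dose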
# PfHsp90 yeast 2: growth inhibition of PfHsp90-expressing yeast, primary screen, antimalarial PfHsp90 inhibitor project, S. cerevisiae, BacTiter-Glo luminescence, single point, set 2; BacTiter-Glo ATP, 48 h; yeast lacking PDR1 and PDR3 efflux regulators; inhibition, % at 9.4 µM; actives 0.32% (n = 310,000);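 active means every replicate shows inhibition above about 80%, whatever the replicate mean, limit read from the data; inconclusive means mean inhibition reaches the set limit but some replicate falls short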;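 further: 0% = DMSO neutral controls and 100% = 20 µM radicicol positive controls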
# tim23-1 inh: growth inhibitors of tim23-1 mutant yeast, primary screen, luminescence, uHTS. inhibition, % at 20 µM. S. cerevisiae tim23-1 growth, BacTiter-Glo luminescence, 24 h. AID 463212, 2010. actives 1.3% (n = 330,000);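 active means growth inhibition of the mutant yeast at or above 50%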;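 further: temperature-sensitive mutant grown at 25 °C; plate controls were DMSO-treated mutant yeast for no effect and medium wells lacking yeast for full effect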
# tim10-1 inh: growth inhibitors of tim10-1 mutant yeast, primary screen, luminescence, uHTS; inhibition, % at 20 µM; actives 2.2% (n = 330,000); S. cerevisiae tim10-1 ts strain growth, BacTiter-Glo, 24 h; AID 463190, 2010;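 active means inhibition of at least 40%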;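 further: mutant grown at 25 °C; 0% = DMSO wells with yeast and 100% = wells holding no yeast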
# tim10-1 confirm: growth inhibitors of tim10-1 mutant yeast, confirmation, single concentration, luminescence, S. cerevisiae; shares compounds with tim10-1 inh; inhibition, % at 20 µM; S. cerevisiae tim10-1 ts strain growth, BacTiter-Glo, 24 h; actives 56% (n = 7,400); AID 463213, 2010;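 active means inhibition of yeast growth at or above a set limit in either of two repeat tests at 20 µM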;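 further: tim10-1 mutant grown at permissive 25 °C to find synthetic lethal compounds; 0% = DMSO yeast wells and 100% = medium wells without yeast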
# TIM10 conf: growth inhibitors of wild-type TIM10 yeast, confirmation, counter-screen for tim10-1 synthetic lethality project, single concentration, luminescence, S. cerevisiae; shares compounds with TIM10 inh; S. cerevisiae tim10 strain growth, BacTiter-Glo luminescence, 24 h; inhibition, % at 10 µM; actives 63% (n = 4,600); AID 463215, 2010;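 active means inhibition of yeast growth at or above a set limit in either of two replicates at 10 µM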;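 further: this counterscreen used the strain with wild-type TIM10; 0% = yeast with DMSO and 100% = medium wells lacking yeast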
# tim23-1 confirm: tim23-1 mutant yeast growth inhibitors, confirmation, luminescence, single concentration | S. cerevisiae tim23-1 growth, BacTiter-Glo luminescence, 24 h | shares compounds with tim23-1 inh | actives 83% (n = 4,400) | AID 463218, 2010 | inhibition, % at 20 µM;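 active means inhibition above about 39% in either of two replicate wells at 20 µM, limit read from the data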;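 further: temperature-sensitive tim23-1 mutant grown at 25 °C; 0% = DMSO wells with yeast and 100% = medium wells without yeast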
# Numbers without * were called inactive; u = inconclusive; x = no result shown; + = active, no number.
SMILES,TIM10 inh,ATG4B inhibitor,SKKanGAS inh,PfHsp90 yeast 2,tim23-1 inh,tim10-1 inh,tim10-1 confirm,TIM10 conf,tim23-1 confirm
COc1ccccc1NC(=O)C1CCCCN1S(=O)(=O)c1ccc(F)cc1 (stereo not given),25,-6,5,-1,29,35,x,x,x
Cc1[nH]c2ccccc2c1C(=O)CSc1ccccn1,13,-9,3,-15,34,3,x,x,x
Cc1cccn2c(=O)c(C=O)c(N3CC(C)OC(C)C3)nc12 (stereo not given),2,-3,-2,-30,-1,1,x,x,x
CC(=O)Oc1cccc(N2C(=O)c3ccc(C(=O)Nc4cccnc4)cc3C2=O)c1,-3,-11,1,-5,-5,-3,x,x,x
COc1ccc(NC(=O)c2ccco2)cc1NC(=O)c1ccc(Br)o1,76*,2,-9,11,55*,44*,23,61*,74*
CCCCCC[n+]1c(-c2ccccc2)csc1Nc1ccccc1,6,-2,-4,28,-9,-5,x,x,x
COc1ccc(-c2ccc(NC(=O)c3ccco3)cc2)nn1,46*,0,34,64,57*,47*,22,30,51*
COc1ccc(-c2c(C)oc3c(CN4CCCCC4C)c(O)ccc3c2=O)cc1OC (stereo not given),10,1,10,-2,2,2,x,x,x
O=c1cc(-c2ccccc2)cc(-c2ccccc2)n1O,17,2,9,+,80*,47*,28,x,68*
COc1ccc(C(=O)NCCNC(=O)c2ccccn2)cc1,7,-7,-2,-32,-1,-37,x,x,x
COc1cc(SC)ccc1C(=O)Nc1nc2ccccc2[nH]1,88*,-5,107*,96*,93*,90*,91*,88*,94*
CC(C)N(C(=O)[C@H]1C[C@H](CC(=O)NCCc2ccccn2)C(=O)N2CCc3c([nH]c4cc(-c5ccco5)ccc34)[C@]12C)C(C)C,-3,x,x,14,30,16,x,x,x
O=C(Cc1ccc(Br)cc1)c1ccc(O)cc1O,61*,-7,6,15,63*,58*,66*,57*,53*
COC(=O)c1ccccc1NC(=S)NC(=O)c1ccc2c(c1)OCO2,62*,8,5,8,72*,63*,41*,45*,39*
Cc1oc2c(c1C(=O)c1ccccc1)C(=O)C(=O)c1ccccc1-2,51*,13,34,x,68*,56*,50*,53*,67*
COc1ccc2sc(-c3ccccc3OC)c(-c3ccc(OCCN(C)C)cc3)c2c1,25,2,x,19,41,3,x,x,x
O=S(=O)(c1cccc(Br)c1)N1CCN(c2ccnc3cc(Cl)ccc23)CC1,36,-6,17,-19,52*,50*,30*,x,47*
COc1ccc(CCNC(=O)c2c(O)c3cccc4c3n(c2=O)CC4)cc1OC,57*,9,-3,11,53*,43*,-36,30*,45*
O=C(COC(=O)c1ccc(F)cc1F)c1ccc[nH]1,6,3,x,-12,-5,5,x,x,x
COc1ccccc1-n1c(SC(C)C(=O)NCC2CCCO2)nc2cc(Cl)ccc2c1=O (stereo not given),6,-3,18,14,11,14,x,x,x
Oc1ccccc1N=Cc1c(O)ccc2oc3c(c12)CCCC3,38,-4,85*,-55,52*,47*,55*,x,73*
O=Nc1c(-c2ccccc2)cc2ccccn12,49*,4,24,-41,66*,50*,43*,29*,63*
CS(=O)(=O)N1CCN(c2ccc([N+](=O)[O-])c3cccnc23)CC1,-6,-11,-3,-23,12,-7,x,x,x
Cc1ccnc(N2C(=O)c3cccc4c([N+](=O)[O-])ccc(c34)C2=O)c1,90*,-11,-3,-38,74*,90*,90*,97*,78*
CS(=O)(=O)n1nc(-c2ccc(Cl)cc2)nc1N,3,-7,-2,-14,17,15,x,x,x
SMILES,TIM10 inh,ATG4B inhibitor,SKKanGAS inh,PfHsp90 yeast 2,tim23-1 inh,tim10-1 inh,tim10-1 confirm,TIM10 conf,tim23-1 confirm
O=C(O/N=C(\c1ccccc1)c1ccncc1)c1ccccc1F,30,8,-6,6,51*,50*,37*,x,61*
O=C(O)CCC(=O)Nc1ccc(S(=O)(=O)Nc2nccs2)cc1,2,1,-1,12,4,-6,x,x,x
N#C/C(=C\c1c(Cl)cccc1Cl)c1nc2ccccc2[nH]1,48*,-6,12,-12,61*,63*,53*,52*,73*
Cc1cccc(C(=O)O/N=C(\N)Cc2cccc3ccccc23)c1,77*,46*,9,34,81*,43*,30*,84*,64*
COc1ccccc1-c1cc(C(F)(F)F)c(C#N)c(=O)[nH]1,3,8,-6,0,7,3,x,x,x
N#C/C(=C\c1ccccc1)C(=O)N(c1ccccn1)C1CCCCC1,58*,3,2,-74,71*,49*,70*,67*,58*
COc1ccc(-c2cc(C(=O)N3CCN(c4ccccc4F)CC3)c3ccccc3n2)c(OC)c1,39,-2,2,104*,57*,54*,58*,x,58*
CCN(CC(=O)N1CCOCC1)S(=O)(=O)c1ccc(C)cc1,3,0,-4,x,4,-8,x,x,x
Cc1ccc(C(=O)Nc2cccc(NC(=O)c3cccs3)c2)c(C)c1,21,17,12,0,53*,47*,36*,x,50*
Oc1cccc2ccc(Nc3ccccn3)nc12,13,-3,39,x,52*,67*,64*,x,79*
O=C(N/N=C\c1ccc2c(c1)OCO2)c1ccco1,18,8,6,6,25,-23,x,x,x
O=C(NC(=S)NC1CCCc2ccccc21)c1ccco1 (stereo not given),43*,18,14,-9,52*,51*,41*,43*,58*

# High-throughput results (PubChem BioAssay)
